The text below walks through data of PubChem BioAssay AID720517 (National Center for Advancing Translational Sciences (NCATS), 2013).

Inconclusive results are not listed. A call without a number means that no potency is given here. Active and inactive are the calls of the source. Calls come from the whole dose curve; as a rule, active = well fitted activation curve with a large enough effect; inconclusive = small, poorly fitted or top-dose-only effect; inactive = flat fitted curve, though single readings scatter.
Potency is the fitted concentration of half-maximal effect.

A short description of this experiment: qHTS for Inhibitors of Cell Surface uPA Generation: FP59 Counterscreen for Cherry-picked Compounds. The conditions noted are these: FP59 anthrax toxin cytotoxicity counterscreen, cells; series mostly up to 115 µM. On the technique in general: In qHTS, concentration-response curves come from the screen itself.
For `COc1ccc(S(=O)(=O)N2CCOCC2)cc1NC(=O)CN1C(=O)NC2(CCCC2)C1=O`, the Potency result was “inactive”.

`COc1ccc(CC(=O)NNS(=O)(=O)c2ccccc2[N+](=O)[O-])cc1OC`: the Potency result is “inactive”.

For `COc1ccc(Cl)cc1NC(=O)CSc1nc(=O)n(CCN(C)C)c2c1CCCC2`, the Potency entry is “inactive”. In the case of `COc1cc(/C=N/NC(=O)c2ccncc2)ccc1O` it was “inactive”; in that of `COc1ccc2nc(C)cc(Nc3ccccc3O)c2c1`, “inactive”. Regarding `CC(=O)NCCc1cnc[nH]1`, the Potency entry is “inactive”. The same measure for `C=CCn1c(=O)c(C(=O)NCCc2ccc(Cl)cc2)c(O)c2cc(OC)c(OC)cc21`: “inactive”; for `CCSC1=NCCN1S(=O)(=O)c1ccc(Cl)cc1`: “inactive”; for `C#CCOCCOCCOCCNc1nc(N2CCOCC2)nc(N2CCN(C(=O)[C@H](CCC(=O)O)n3cc([C@@H](N)CCCCN)nn3)CC2)n1`: “inactive”. The same measure for `O=C1C=CC(O)(c2cc(=O)c3c(O)cc(O)cc3o2)C=C1`: 14.7 µM (active); for `Cc1ccc(-n2nc3c(c2NC(=O)c2ccc4c(c2)OCO4)CS(=O)C3)c(C)c1` (centres undefined): “inactive”; for `CC1CC(C)(C)Nc2ccc(N=O)cc21` (centres undefined): “inactive”.

With `COc1cc(OC)cc(C(=O)NC(C(=O)Nc2ccc3c(c2)CCC3)C(C)C)c1` (centres undefined), the Potency result was “inactive”.

For the compound `COc1ccc(C(=O)NC(=S)Nc2ccc(NC(=O)c3ccco3)cc2)cc1[N+](=O)[O-]`, the Potency entry was “inactive”. As for `O=C(CSc1ccc([N+](=O)[O-])cn1)Nc1nccs1`, the Potency entry was “inactive”.

Regarding `COc1ccc(/C=N/NC(=O)COc2ccc3ccccc3c2)c(C(=O)O)c1OC`, the Potency result is “inactive”. With `CC(=O)COc1ccc2c(-c3cccc([N+](=O)[O-])c3)cc(=O)oc2c1`, the Potency result is “inactive”. In the case of `Cc1ccccc1NC(=O)N1CCN(c2ncccn2)CC1` it was “inactive”; in that of `CCN1CCN(Cc2ccc(NC(=O)c3cc(NC(=O)c4cncc(-c5cccs5)c4)cc(OC)c3)cc2C(F)(F)F)CC1`, “inactive”.

For `CN(C)c1ccc(S(=O)(=O)N2CCC(Cc3ccccc3)CC2)cn1`, the Potency result is “inactive”. In the case of `CSCC[C@H](NC(=O)[C@H](Cc1ccccc1)n1c(=O)[nH]c2ccccc2c1=O)C(=O)N1CCC[C@H]1C(=O)O` it was “inactive”; in that of `CCN(C(=O)CSc1ncnc2sccc12)c1c(N)n(Cc2ccccc2)c(=O)[nH]c1=O`, “inactive”. The same measure for `CCOC(=O)C(CC)n1cnc2c(nnn2-c2ccccc2)c1=O` (centres undefined): “inactive”; for `Cc1[nH]c2ccccc2c1C(=O)COC(=O)c1cccc(S(=O)(=O)N2CCCCC2)c1`: “inactive”; for `COC(=O)C1=CN(Cc2ccc(F)cc2)C=C(C(=O)OC)C1c1ccc(O)c(OC)c1`: “inactive”. The same measure for `OC(COc1ccc(Br)cc1)CN1CCN(c2ccccc2)CC1` (centres undefined): “inactive”; for `CCOc1ccc(C(=O)NCC(=O)N2CCN(C/C=C/c3ccccc3)CC2)cc1OCC`: “inactive”. Turning to `CC(=O)Nc1nc2ccccc2[nH]1`, the Potency entry was “inactive”. The same measure for `Cc1ccc(NC(=O)CSc2nncn2N)cc1C`: “inactive”.

On to `Cn1cnc([N+](=O)[O-])c1Sc1ccc(Br)cc1`, for which the Potency result is “inactive”. As to `CC(C)(C)OC(=O)N(Cc1ccccc1)Cc1ccccc1OCc1cccc(NC(=O)C2CC2)c1`, the Potency result is “inactive”.

As to `O=C(CCS(=O)(=O)c1ccc2c(c1)NC(=O)CS2)NCCc1ccc(Cl)cc1`, the Potency result was “inactive”.

Turning to `C=CCn1c(SCCN2C(=O)c3ccccc3C2=O)nc2scc(-c3ccc(F)cc3)c2c1=O`, the Potency result is “inactive”. In the case of `COCCNC(=O)C(c1c[nH]c2ccccc12)N(C(=O)c1snc(C(N)=O)c1N)c1cccc(OC)c1` (centres undefined), the Potency entry was “inactive”. In the case of `Cc1ccc(C(=O)COc2cc(O)c3c(=O)cc(-c4ccccc4)oc3c2)cc1` it was “inactive”. The same measure for `CCNc1nc(Nc2ccc(C)c(Cl)c2)c2cnn(C)c2n1`: “inactive”; for `CN(Cc1ccc(C(C)(C)C)cc1)C(=O)Cc1ccc(S(=O)(=O)N2CCOCC2)s1`: “inactive”; for `CCOC(=O)CN1C(=O)N[C@@H](c2ccco2)C(C(=O)OC)=C1C`: “inactive”.

As for `CCOc1ccc(Cl)cc1/C=N/NC(=O)c1ccccc1`, the Potency entry was “inactive”.
